PP1 counter = PP1-alpha phosphatase inhibitors, primary screen, counter-screen for PP5 inhibitor project, biochemical, fluorescence, OMFP substrate, single point; purified PP1alpha; inhibition, % at 6.7 µM; 320,000 compounds, 0.9% hits; AID 2235, 2010;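 active means inhibition above the mean inhibition of all tested compounds plus 3 SD, computed separately for each screening campaign, cut at about 15% in these data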
pPAFAH FP inh = pPAFAH enzyme inhibitors, primary screen, biochemical, fluorescence polarization, human; Platelet-activating factor acetylhydrolase (Homo sapiens), Q13093; 330,000 compounds, 1.5% hits; AID 463082, 2010; recombinant pPAFAH, FP-rhodamine probe fluorescence polarization; inhibition, % at 3.39 µM;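 active means inhibition above the mean inhibition across the screen plus 3 SD, cut at about 25% in these data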;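 further: inhibitors block binding of the rhodamine activity-based probe so polarization drops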
PAFAH2 FP inh = PAFAH2 enzyme inhibitors, primary screen, biochemical, fluorescence polarization, human | Platelet-activating factor acetylhydrolase 2, cytoplasmic (Homo sapiens), Q99487 | 340,000 compounds, 0.99% hits | recombinant PAFAH2, FP-rhodamine activity probe | AID 492956, 2010 | inhibition, % at 3.39 µM;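 active means inhibition above the mean over all tested compounds plus 3 SD, cut at about 30% in these data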;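 further: inhibitors block probe labeling of enzyme so polarization drops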
PAFAH1B2 inh = PAFAH1B2 enzyme inhibitors, primary screen, biochemical, fluorescence polarization, human; recombinant PAFAH1B2, FP-rhodamine activity probe; Platelet-activating factor acetylhydrolase IB subunit alpha2 (Homo sapiens), P68402; inhibition, % at 3.39 µM; 340,000 compounds, 1.2% hits;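 active means inhibition above the mean of all tested compounds plus 3 SD, cut at about 24% in these data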
PP5 primary = PP5 phosphatase inhibitors, primary screen, biochemical, fluorescence | Serine/threonine-protein phosphatase 5 (Homo sapiens), P53041 | purified PP5c, OMFP substrate fluorescence | inhibition, % at 6.7 µM | 320,000 compounds, 0.18% hits;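 active means inhibition above the campaign's mean inhibition across all tested compounds plus 3 SD, cut at about 9.5% in these data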
Target sequence (P53041 whole entry, looked up): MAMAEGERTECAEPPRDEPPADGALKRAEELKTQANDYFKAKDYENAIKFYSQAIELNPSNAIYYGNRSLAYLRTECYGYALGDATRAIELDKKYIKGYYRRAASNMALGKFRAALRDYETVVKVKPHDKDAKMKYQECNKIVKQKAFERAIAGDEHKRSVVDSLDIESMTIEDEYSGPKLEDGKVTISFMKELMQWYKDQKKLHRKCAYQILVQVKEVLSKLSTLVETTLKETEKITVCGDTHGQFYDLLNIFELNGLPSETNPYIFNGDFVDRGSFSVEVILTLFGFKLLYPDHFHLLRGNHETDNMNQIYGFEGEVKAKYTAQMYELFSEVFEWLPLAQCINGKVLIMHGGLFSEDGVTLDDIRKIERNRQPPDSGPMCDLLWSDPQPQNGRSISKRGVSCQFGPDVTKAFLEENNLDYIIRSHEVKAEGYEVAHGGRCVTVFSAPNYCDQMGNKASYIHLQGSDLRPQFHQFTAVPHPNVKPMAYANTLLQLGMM
PAFAH1B3 inh = PAFAH1B3 enzyme inhibitors, primary screen, biochemical, fluorescence polarization, human. Platelet-activating factor acetylhydrolase IB subunit alpha1 (Homo sapiens), Q15102. recombinant PAFAH1B3, FP-rhodamine probe. inhibition, % at 3.39 µM. 340,000 compounds, 0.28% hits. AID 492972, 2010;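 active means inhibition above the screen-wide average of all tested compounds plus 3 SD, cut at about 25% in these data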
Each line names hits and unclear results; the compound was inactive in the other large screens. Sampled rows, rich in hits. Any-hit rate of the full collection: about 3.4%.

COc1cc(C(=O)OCC(=O)Nc2ccc(S(=O)(=O)NC3=NCCCCC3)cc2)cc(OC)c1OC	none (no result: PP1 counter, PP5 primary)
CCCCCCCCCCS(=O)(=O)N/N=C/c1ccc([N+](=O)[O-])cc1	PAFAH1B2 inh 30
O=c1cc2c(=O)oc3cc(O)c(O)oc3c2c(O)c1O	PAFAH2 FP inh 62.5, PAFAH1B2 inh 30.1, PAFAH1B3 inh 78.6 (no result: PP1 counter, pPAFAH FP inh, PP5 primary)
O=C(CCCN1C(=O)/C(=C/c2ccccc2Cl)SC1=S)NNC(=O)c1ccc(Cl)cc1	none
Clc1ccc(-c2noc(COc3ccccc3)n2)cc1	none
COc1ccccc1OCc1nnc(SCC(=O)c2cc(Cl)ccc2OC)o1	PP1 counter 16.9
Cc1ccc(CSCC(=O)Nc2ccccc2C(=O)O)cc1	none
Cc1cccc(NC(=O)COC(=O)c2ccc(S(=O)(=O)N3CCCCCC3)cc2)c1	none (no result: PP1 counter, pPAFAH FP inh, PP5 primary)
COc1ccccc1CC(=O)NC1CC1	none
COc1ccc(C(C)=NNc2ccc([N+](=O)[O-])cc2S(=O)(=O)Nc2ccccc2C(=O)O)c(OC)c1	pPAFAH FP inh 30.7 (no result: PP1 counter, PP5 primary)
O=C(CNc1ccc2c(c1)OCO2)N/N=C\c1cn(Cc2ccccc2)c2ccccc12	PP1 counter 17.4, pPAFAH FP inh 30.3
C/C(=N\OC(=O)c1ccc(Cl)c(Cl)c1)c1sc(C)nc1C	pPAFAH FP inh 33.9
CC(=O)C1=C(O)C(=O)N(c2ccc(Br)cc2)C1c1cccc(F)c1 (stereo not drawn)	PP1 counter 16
COc1ccc(OC)c(NC(=O)CSc2nnc(CNC(=O)COc3ccc(Cl)cc3)o2)c1	PAFAH1B2 inh 27.6
CSCCC(NS(=O)(=O)c1ccc(Cl)cc1)C(=O)OCc1cccc(Cl)c1 (stereo not drawn)	PAFAH1B2 inh 33
O=C(CN(C(=O)c1csnn1)c1cccc(C(F)(F)F)c1)NCCc1ccccc1	none
COc1ccc2[nH]c3c(c2c1)CCN1C(=O)C(CC(=O)NC/C=C(\C)CCC=C(C)C)C[C@H](C(=O)N(C(C)C)C(C)C)[C@@]31C (stereo partly drawn)	pPAFAH FP inh 26 (no result: PP1 counter, PP5 primary)
CCOC(=O)C1CCN(C(=O)CCN2C(=O)C3C4C=CC(C4)C3C2=O)CC1 (stereo not drawn)	pPAFAH FP inh 29
CCc1nnc(NC(=O)CCC(=O)NCc2ccccc2Cl)s1	none
Cc1ccc(O)c(N=Cc2cc(Cc3ccccc3)cc([N+](=O)[O-])c2O)c1	PAFAH1B2 inh 34.5 (no result: PP1 counter, pPAFAH FP inh, PP5 primary)
Cc1cc(NS(=O)(=O)c2ccc(NC(=O)C(C)Oc3ccc(Cl)cc3)cc2)no1 (stereo not drawn)	PAFAH1B2 inh 29.6
Oc1ccc(Br)cc1/C=N/n1c(COc2ccccc2)n[nH]c1=S	PAFAH1B2 inh 28 (no result: PP1 counter, pPAFAH FP inh, PP5 primary)
COCC(=O)N(C)C[C@H]1N[C@@](Cc2ccccc2)(C(=O)OC)[C@H]2C(=O)N(Cc3ccccc3)C(=O)[C@@H]12	none (no result: PP1 counter, PP5 primary)
Cc1ccc(C)c(NC(=O)CSc2ccc(S(=O)(=O)N3CCCC3)cn2)c1	none
COCCCNc1ncnc2c1nc1n2CCCC1	none (no result: PP1 counter, pPAFAH FP inh, PP5 primary)
COc1cccc(-n2nc(C(=O)O)c3ccccc3c2=O)c1	none
O=C1OC(Nc2cc(Br)cc3cccnc23)c2ccccc21 (stereo not drawn)	pPAFAH FP inh 30, PAFAH1B3 inh 69
Cc1c(C(C)(C)O)[nH]c2cc(C(F)(F)F)ccc12	none
CN(c1ccccc1C(=O)NCc1ccco1)S(C)(=O)=O	none
O=C(NNS(=O)(=O)c1ccc(Br)cc1)C1CCCCC1	PAFAH1B2 inh 28.2
O=C(CSCc1ccc(F)cc1)N1CCOCC1	none
COc1ccc2nc(C)cc(SCC(=O)N/N=C/c3cccc4ccccc34)c2c1	none
COc1ccc(-n2c(SCC#N)nnc2-c2ccc(NS(=O)(=O)c3ccc(C)cc3)cc2)cc1	pPAFAH FP inh 26.1
CC(C)OP(=O)(c1ccc(N(C)C)cc1)C(O)c1ccccc1F (stereo not drawn)	none
O=C(C=Cc1ccccc1)c1cc(Br)ccc1O	none (no result: PP1 counter, pPAFAH FP inh, PP5 primary)
O=C(O)c1cccc(N/N=C/c2ccc(F)c(F)c2)c1	none
O=C(COC(=O)c1ccc2ncsc2c1)NC(=O)c1ccccc1	none
COc1ccc(C)c2sc(N(CCN(C)C)C(=O)c3ccc4ccccc4c3)nc12	none
O=C(CC1SC(=O)N(Cc2ccc(Cl)cc2)C1=O)Nc1nccs1 (stereo not drawn)	none
CCOc1c2ccc(C(=O)NCCc3ccc(C)cc3)cc2nn1CC	none
COc1ccc(C(=O)CSc2nnc(NC(=O)C3CC(=O)N(c4ccccc4)C3)s2)cc1 (stereo not drawn)	PP1 counter 17.0
CCOC(=O)c1ccc(NC(=O)CSc2nc(C)cc(=O)[nH]2)cc1	none
CC(=O)Nc1ccc(-c2csc(NC(=O)C3CC(=O)N(c4ccc5c(c4)OCCO5)C3)n2)cc1 (stereo not drawn)	PP1 counter 16.4
CC(CCC(=O)O)C1CCC2C3C(O)CC4CC(O)CCC4(C)C3CC(O)C12C (stereo not drawn)	none
Cc1ccc(N2CCN(CCCCN3C(=O)C4CCCN4C3=O)CC2)cc1 (stereo not drawn)	none
COc1ccc2nc(C)cc(SCC(=O)N/N=C/c3ccc(O)c(O)c3)c2c1	pPAFAH FP inh 28.9
O=C(CCN1C(=O)/C(=C\C=C\c2ccccc2)SC1=S)Nc1cccc(C(=O)O)c1	pPAFAH FP inh 28.5
CCOC(=O)N1CCN(C(=O)CC(C(=O)N2CCc3ccccc32)n2ccnc2)CC1 (stereo not drawn)	none
COc1cc(/C=N/NC(=O)c2ccc(COc3cc(C)ccc3C(C)C)cc2)cc(OC)c1O	none
COc1cc(OC)cc(C(=O)OCC(=O)NC(C)CCc2ccccc2)c1 (stereo not drawn)	none
O=[N+]([O-])c1cc(C2Nc3cccc4cccc(c34)N2)ccc1Cl	PAFAH1B2 inh 37
Cc1ccc(NC(=O)C2(c3ccc([N+](=O)[O-])cc3)CCCC2)cc1	PAFAH1B2 inh 25.0
CCS(=O)(=O)c1ccc(N=Nc2ccc(O)c3ncccc23)c(OC)c1	none (no result: PP1 counter, pPAFAH FP inh, PP5 primary)
COc1cc(NC(C)CCCN)c2ncccc2c1 (stereo not drawn)	PP1 counter 16.2
CCOc1ccc(C=NNc2ccc(S(=O)(=O)Nc3ccccc3C(=O)O)cc2[N+](=O)[O-])cc1OC	pPAFAH FP inh 25.1 (no result: PP1 counter, PP5 primary)
CCc1ccccc1S(=O)(=O)Cc1ccc(C(=O)NCc2ccc3c(c2)OCO3)o1	none
O=C(CSc1ccc(Cl)cc1)Nc1ccc(N2CCN(C(=O)c3ccc(Cl)cc3)CC2)cc1	none
CCN(CC)c1ccc(NC(=O)c2ccc3c(c2)c(C)c(C)n3C)cc1	PP1 counter 16.9
COc1ccccc1N1CCN(C(=O)CSc2nc(-c3ccco3)cc(C(F)(F)F)n2)CC1	none
COc1ccc(NC(=O)COC(=O)C2CCN(S(=O)(=O)c3cccs3)CC2)cc1	none
CC(C(=O)NC(=O)NC1CCCCC1)N1CCN(c2ccccn2)CC1 (stereo not drawn)	none
O=C(NNC(=S)NC(=O)C12CC3CC(CC(C3)C1)C2)c1ccncc1	PAFAH1B2 inh 45
